Rows were chosen to be rich in hits. Some 19% of all compounds tested hit in one or more screens of this group.
TDP1 cell noCPT = qHTS for Inhibitors of human tyrosyl-DNA phosphodiesterase 1 (TDP1): qHTS in cells in absence of CPT. AID 686978, 2013. Potency, µM (highest dose often 46.2 µM), actives largely listed as inhibitors. 420,000 tested, 15% active. DT40 Tdp1-/- hTDP1 cells, no CPT, ATP luminescence, 48 h; further: nearly all actives have a fitted effect of over 55% in size
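Growth of hTDP1-complemented DT40 Tdp1-knockout cells is measured by ATP luminescence after at least 48 hr compound exposure at 37 °C, with DMSO substituting for the 20 nM CPT used in the parallel screen.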
SW480 rereplic = DNA re-replication induction in SW480 cells | 340,000 tested, 1.8% active | Potency, µM (doses to about 46.1 µM), hits mostly activators | AID 624297 | SW480 DNA re-replication, Hoechst DNA content imaging, 48 h; further: nearly all actives have a fitted effect of over 55% in size
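Image-based read-out: total Hoechst fluorescence of nuclei (405 nm excitation, 500-530 nm emission), with hits raising the fraction of high-intensity nuclei. SW480 colon cells incubated 48 hr with compounds at 37 C.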
MCF10A rereplic = DNA re-replication induction in MCF 10a cells; MCF 10A DNA re-replication, Hoechst nuclear intensity, 48 h; Potency, µM (highest dose often 46.1 µM), actives largely listed as activators; 350,000 tested, 2.9% active; further: nearly all actives have a fitted effect of over 50% in size
Chronic BCR inh = inhibitors of chronic active B-cell receptor signaling | ABC-DLBCL IkBa-CBG/CBR reporter, luminescence ratio, 4 h | Potency, µM (top dose mostly 46.1 µM), most hits filed as inhibitors | 340,000 tested, 0.05% active | AID 493014; active means well fitted inhibition curve with a large enough effect in the signal ratio, with a control signal flat, not every such curve was filed as active; inconclusive means small, poorly fitted or top-dose-only effect, or effect the other way, or a change in a side signal; the % refers to the signal ratio
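Doxycycline induced both beetle luciferases in TMD8 lymphoma cells; IKK-driven degradation limits the IkappaBalpha-fused green signal, while red luminescence normalises for cell number and nonspecific effects. Compounds tested up to 46 uM, 4 hrs.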
IL1B secr inh = inhibitors of inflammasome signaling (IL-1 beta secretion). 360,000 tested, 4.7% active. activity change, % at 57.5 µM. THP-1 LPS/ATP IL-1B secretion, AlphaLISA, 16 h; active compounds read low; in the data active means activity change below about -50%; inconclusive means mostly about -30% to -49%
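THP-1 cells pretreated 1 hr with compounds (up to 57.5 uM final), then stimulated with LPS (250 ng/mL final) plus ATP (1.25 mM final); secreted IL-1B measured by AlphaLISA after 16 hr, decreased signal indicating inhibition.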
DT40 TDP1 CPT = DT40-hTDP1 cell growth loss with CPT; Potency, µM (titrated, usually from 46.2 µM), usual class: inhibitors; 420,000 tested, 12% active; AID 686979; chicken DT40 Tdp1-/-;hTDP1 cells + 20 nM CPT, ATP luminescence, 48 h; further: nearly all actives have a fitted effect of over 55% in size
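Cell growth measured by CellTiter-Glo luminescence after a minimum 48 h, 37 C compound exposure with 20 nM CPT in Tdp1-knockout DT40 cells stably expressing hTDP1, seeded 400/well; qHTS titration format.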
Each line names hits and unclear results; the compound was inactive in the other large screens. Unless noted, the call rests on the fitted dose curve; in most records, active means well fitted curve in the direction sought with a large enough effect; inconclusive means small, poorly fitted or top-dose-only effect, or another doubt; inactive means no such curve, though single readings can be large; an effect the other way counts as inactive or inconclusive.

Cc1cccc(OCc2nnc(SCC(=O)N(C)C3CCCCC3)o2)c1	TDP1 cell noCPT inconclusive, MCF10A rereplic inconclusive, DT40 TDP1 CPT 18.4µM
OC(CNCc1ccccc1)(c1ccccc1)c1ccccc1	TDP1 cell noCPT inconclusive
Cc1nc(NCCC(C)C)c2nnn(Cc3ccccc3)c2n1	SW480 rereplic inconclusive, DT40 TDP1 CPT inconclusive
COc1ccc(NS(=O)(=O)c2cc(N)ccc2N2CCCCC2)cc1	DT40 TDP1 CPT inconclusive
COc1ccccc1NC(=O)Cn1c(C)cc(=O)c2cccc(OC)c21	TDP1 cell noCPT 4.61µM, Chronic BCR inh inconclusive, IL1B secr inh inconclusive, DT40 TDP1 CPT 2.91µM
CC(=O)c1ccc(Oc2ncnc(N)c2[N+](=O)[O-])cc1	TDP1 cell noCPT inconclusive, MCF10A rereplic 4.1µM, Chronic BCR inh inconclusive, DT40 TDP1 CPT 23µM
Cc1nc2c(nnn2Cc2ccccc2Cl)c(=O)[nH]1	none
CC(C)CCNC(=O)NC(=O)COC(=O)CNC(=O)C1CCCCC1	DT40 TDP1 CPT inconclusive
CCN1CCN(S(=O)(=O)c2ccc(Cl)c(C(=O)NCCOc3ccc(C)cc3)c2)CC1	IL1B secr inh inconclusive, DT40 TDP1 CPT inconclusive
O=c1[nH]c2cc3c(cc2cc1CN(Cc1cccs1)Cc1nnnn1Cc1ccco1)OCCO3	TDP1 cell noCPT 16µM, SW480 rereplic inconclusive, MCF10A rereplic inconclusive, Chronic BCR inh inconclusive, DT40 TDP1 CPT 15µM
O=[N+]([O-])c1cccc(N/N=C/c2ccc(N3CCOCC3)cc2)c1	TDP1 cell noCPT 16µM, SW480 rereplic inconclusive, MCF10A rereplic inconclusive, Chronic BCR inh inconclusive, IL1B secr inh -63, DT40 TDP1 CPT 18µM
CCN(C(=O)C(C)Sc1nnc(-c2ccncc2)n1C)C1CCCCC1 (centres undefined)	none
COC(=O)c1ccccc1-c1ccc(/C=N/NC(=O)c2cc3ccccc3o2)o1	TDP1 cell noCPT 15µM, MCF10A rereplic inconclusive, DT40 TDP1 CPT inconclusive
O=C(Nc1nc2n(n1)C(c1ccccc1)C=C(c1ccc(Cl)cc1)N2)c1ccco1 (centres undefined)	TDP1 cell noCPT 23µM, DT40 TDP1 CPT 21µM (no result: SW480 rereplic, MCF10A rereplic, Chronic BCR inh, IL1B secr inh)
CN1CCN(C2CCCCC2NS(=O)(=O)c2ccccc2)CC1 (centres undefined)	none
COc1ccc(NS(=O)(=O)c2ccc(NC(=O)C3CC3)cc2)cc1	TDP1 cell noCPT 9.2µM, DT40 TDP1 CPT 8.2µM
Cc1nc(Nc2ccc(S(=O)(=O)N3CCCCC3C)cc2)c2nnn(Cc3ccccc3)c2n1 (centres undefined)	TDP1 cell noCPT 23µM, DT40 TDP1 CPT inconclusive
COc1ccc(C(=O)C2CCCN(Cc3ccc(C#CCCO)cc3)C2)cc1F (centres undefined)	TDP1 cell noCPT inconclusive, Chronic BCR inh inconclusive, IL1B secr inh -53, DT40 TDP1 CPT inconclusive
CC(=O)N1c2ccc(S(=O)(=O)N3CCC(C(=O)N4CCN(c5ccccc5F)CC4)CC3)cc2CC1C (centres undefined)	TDP1 cell noCPT inconclusive, DT40 TDP1 CPT 26µM
CC(OC(=O)/C=C/c1cccc(F)c1)C(=O)NC1CCCCC1C (centres undefined)	none
CCCCNC(=O)C1(C)CCN1C(=O)c1ccc(C)c(F)c1 (centres undefined)	none (no result: SW480 rereplic, MCF10A rereplic, Chronic BCR inh)
O=C(/C=C/c1cccs1)c1ccc(NC(=O)c2ccccc2F)cc1	TDP1 cell noCPT 11.6µM, Chronic BCR inh inconclusive
CC(C)C1C(=O)N(Cc2cn(Cc3ccco3)nn2)CCS(=O)(=O)N1Cc1ccc(-c2ccncc2)cc1 (centres undefined)	none (no result: SW480 rereplic, MCF10A rereplic, Chronic BCR inh)
Cc1ccc2c(=O)c(C(=O)c3ccc(F)cc3)cn(CC(=O)NCc3ccccc3Cl)c2n1	none (no result: SW480 rereplic, MCF10A rereplic, Chronic BCR inh, IL1B secr inh)
Cc1cccc(NC(=O)Cc2c(F)cccc2Cl)n1	Chronic BCR inh inconclusive
O=C(CCCN1C(=O)/C(=C/c2ccccc2)SC1=S)Nc1cccc(O)c1	TDP1 cell noCPT 23.1µM, MCF10A rereplic inconclusive, Chronic BCR inh inconclusive, IL1B secr inh -52.3, DT40 TDP1 CPT 18.4µM
CCC(=O)Nc1sc2c(c1C(=O)OC)CCN(Cc1ccccc1)C2	none
COc1ccc(CC(=O)Oc2ccccc2Cl)cc1S(=O)(=O)N1CCOCC1	none
CC(=O)c1cccc(NC(=O)COc2ccccc2C(=O)c2cc(C#N)c(=O)n(C3CCCCC3)c2)c1	TDP1 cell noCPT 11.6µM, Chronic BCR inh inconclusive, DT40 TDP1 CPT inconclusive
CCc1ccc(OC2(C)CCN(Cc3ccccc3OC(F)F)C2)cc1 (centres undefined)	TDP1 cell noCPT inconclusive (no result: SW480 rereplic, MCF10A rereplic, Chronic BCR inh)
COCCN1C[C@@H](CO)O[C@@H](n2cnc3c(N4CCN(CCO)CC4)ncnc32)C1	none (no result: SW480 rereplic, MCF10A rereplic, Chronic BCR inh)
Cc1cc([N+](=O)[O-])ccc1NC(=O)c1csc(C)c1C	TDP1 cell noCPT inconclusive, DT40 TDP1 CPT inconclusive
Cc1cc([N+](=O)[O-])nn1CC(=O)N/N=C/c1ccccc1F	none
O=C(Nc1ccncc1)C1C(=O)c2ccccc2N(Cc2ccccc2)C1=O (centres undefined)	TDP1 cell noCPT 0.71µM, DT40 TDP1 CPT 1µM (no result: SW480 rereplic, MCF10A rereplic, Chronic BCR inh, IL1B secr inh)
Cc1ccc(CN2CCN(C3CCN(C(=O)c4ccc(C)cc4)CC3)C(=O)C2=O)cc1	none (no result: SW480 rereplic, MCF10A rereplic, Chronic BCR inh, IL1B secr inh)
CC[C@]12c3[nH]c4ccccc4c3CCN1C(=O)C(CC(=O)NCCN1CCOCC1)C[C@@H]2C(=O)N1CCN(C(=O)C2CC2)CC1 (some centres undefined)	none
Cc1cc(C)c2nc3nc(C)c(C)cc3c(N)c2c1	TDP1 cell noCPT 6.51µM, MCF10A rereplic inconclusive, Chronic BCR inh inconclusive, IL1B secr inh -88.6, DT40 TDP1 CPT 8.2µM
Cc1ccc2oc(Nc3nc(-c4ccccc4)cc(=O)[nH]3)nc2c1	TDP1 cell noCPT 4.61µM, SW480 rereplic inconclusive, MCF10A rereplic 20.6µM, Chronic BCR inh inconclusive, DT40 TDP1 CPT 3.26µM (no result: IL1B secr inh)
CCOC(=O)C(=CNc1ccc(C)cc1C)C(=O)OCC	TDP1 cell noCPT 16.4µM, DT40 TDP1 CPT inconclusive
COc1ccc(CNC(=O)COC(=O)c2ccccc2C(=O)c2ccccc2)cc1	TDP1 cell noCPT 8.2µM, DT40 TDP1 CPT inconclusive
Cc1cccc2cc(CN(Cc3ccco3)C(=O)NC3CCCCC3)c(=O)[nH]c12	Chronic BCR inh inconclusive, IL1B secr inh inconclusive, DT40 TDP1 CPT inconclusive
Cc1cccc(-c2cc(C(=O)Nc3cccnc3)c3ccccc3n2)c1	TDP1 cell noCPT inconclusive, MCF10A rereplic inconclusive, Chronic BCR inh inconclusive, DT40 TDP1 CPT 21µM
